The values that follow come from PubChem BioAssay AID1347076 (National Center for Advancing Translational Sciences (NCATS), 2019).

Each structure is given as a SMILES string. Hit rate of the full screen: of about 400,000 compounds, about 13,000 (3.2%) were called active. Not shown: some 18% with an inconclusive outcome. Calls follow the shape of the dose curve; as a rule, active = well fitted cell-killing curve with a large enough effect; inconclusive = small, poorly fitted or top-dose-only effect, or effect the other way; inactive = flat fitted curve, though single readings scatter. What follows is part of a selection rich in actives, with near analogues and random picks from the rest. Entries that show only a call come without a potency.
Potency is read from the fitted curve at half-maximal effect.

The assay in a line: qHTS assay for MDR1-selective chemotherapeutics: Primary screen using the drug-selected MDR subline cells KB-V1. Also: nearly all actives have a fitted effect of over 60% in size. Conditions: KB-V1 MDR cells viability, CellTiter-Glo, 72 h; series mostly up to 46.1 µM. The method, boiled down:
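qHTS viability screen in drug-selected KB-V1 MDR cells: 72 h compound treatment at 37 degrees C, ATP luminescence end point.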
Background: Quantitative high-throughput screening tests each substance at several concentrations.
In the case of `O=C(CSc1nc2ccccc2c(=O)n1Cc1ccc(F)cc1)NCC1CCCO1` (stereo not given), the Potency result is “inactive”.

In the case of `COc1cc(CNC(=O)c2cc3n(n2)CCCN(Cc2cccc(F)c2)C3=O)cc(OC)c1OC`, the Potency result is “inactive”.

Consider `Cc1nc(CNS(=O)(=O)c2ccc(Oc3ccccc3)cc2)cs1`, for which the Potency is 8.2 µM (active).

For `CC(=O)Nc1c(-c2ccc(C)cc2)nc2ccc(Cl)cn12`, the Potency result was “inactive”.

As to `CCOc1ccc(S(=O)(=O)c2cn(Cc3ccc(OC)cc3)c3ccc(F)cc3c2=O)cc1`, the Potency entry is “inactive”.

In the case of `CNC(=O)NC(=O)C(OC(=O)c1cccc(S(=O)(=O)N2CCCCC2)c1)c1ccccc1` (stereo not given), the Potency is 23.1 µM (active).

As to `CCOc1ccc(CNCc2c(C(=O)O)c(C)n(Cc3cccc(OC)c3)c2C)cc1OC`, the Potency entry was “inactive”.

For `O=C1CC[C@@H](C(=O)N2CSC[C@@H]2C(=O)Nc2ccc(C(F)(F)F)cc2)N1`, the Potency result is “inactive”.

`Cc1ccc(C=O)c([B-](F)(F)F)c1`: the Potency entry is “inactive”.

Consider `O=C(NCc1ccc(F)cc1F)[C@@H]1CCCN1C(=O)[C@@H]1CCCN1C(=O)c1cccc(Cl)c1`, for which the Potency entry was “inactive”.

Regarding `CC1CC(=O)Nc2ccccc2N1C(=O)COc1ccc2cc(Br)ccc2c1` (stereo not given), the Potency is 16.4 µM (active).

In the case of `Cc1ccc(NC(=O)[C@H](Cc2ccccc2)NC(=O)CC[C@H]2O[C@@H](n3ccc(=O)[nH]c3=O)[C@H](O)[C@@H]2O)cc1C`, the Potency result is “inactive”.

As for `CCOc1cccc(-c2nn3c(-c4ccccn4)nnc3s2)c1`, the Potency was 5.17 µM (active).

Consider `Cc1ccc(Cn2c(=O)n(Cc3nc(-c4ccccc4)no3)c(=O)c3cc4c(cc32)OCO4)cc1`, for which the Potency result is “inactive”.

For `O=C(Nc1cc(Br)ccc1F)c1nc[nH]c1C(=O)NCc1ccccc1`, the Potency entry was “inactive”.

Take `O=C(c1ccc2c(c1)N(Cc1ccccc1F)C(=O)c1ccccc1S2(=O)=O)N1CCOCC1`: the Potency entry is “inactive”.

For `Cn1nnnc1SCC(=O)Nc1cccc(S(=O)(=O)N2CCCCC2)c1`, the Potency is 20.6 µM (active).

Regarding `Cc1ccc(C)c2[nH]c(=O)c(CCNC(=O)c3cccs3)cc12`, the Potency result was “inactive”.

Regarding `O=C(Nc1cc(S(=O)(=O)N2CCCCC2)ccc1Cl)C1COc2ccccc2O1` (stereo not given), the Potency is 14.6 µM (active).

As for `COc1cc(C(=O)Nn2c(CC(C)C)nc3ccccc3c2=O)cc(OC)c1OC`, the Potency entry was “inactive”.

Turning to `O=C1NC(c2cc3c(cc2Cl)OCO3)Oc2ccccc21` (stereo not given), the Potency entry was “inactive”.

In the case of `COc1ccc(OCCn2cc(C(=O)C3CCCCC3)c3ccccc32)cc1`, the Potency entry was “inactive”.

As for `CCOC(=O)C1CCN(C(=O)c2oc3ccc(S(=O)(=O)N4CCCCCC4)cc3c2C)CC1`, the Potency entry was “inactive”.

On to `Cc1cc2c3ccccc3[nH]c(=O)n2n1`, for which the Potency result was “inactive”.

With `COc1ccccc1CNC(=O)C1CCN(c2nc3ccccc3o2)CC1`, the Potency result is “inactive”.

Turning to `Cn1c(C(=O)NCCCN2CCCCC2)cc2sccc21`, the Potency result is “inactive”.

On to `COc1ccc(C(CNCC(=O)Nc2ccccc2F)N(C)C)cc1` (stereo not given), for which the Potency entry is “inactive”.

On to `CCN(CC)C(=O)C1=C(C)N(Cc2ccc(OC)cc2)C(=O)C(CC(=O)NCCCCc2ccccc2)C1` (stereo not given), for which the Potency result is “inactive”.

For `O=C(Nc1ccccn1)c1sc2ccc([N+](=O)[O-])cc2c1Cl`, the Potency result was “inactive”.

For the compound `CCS(=O)(=O)N1CCCC(C(=O)NCc2ccc(C)cc2)C1` (stereo not given), the Potency result is “inactive”.

Regarding `CCCCOC(=O)c1ccc(NC(c2ccc(C)cc2)P(=O)(OC)OC)cc1` (stereo not given), the Potency entry is “inactive”.

Take `O=C(CSc1nnc(-c2ccncc2)n1-c1ccccc1)Nc1ccc(Cl)c(Cl)c1`: the Potency entry was “inactive”.

For `Cc1cccc(-n2c(SCC(N)=O)nc3c(c2=O)C2(CCCCC2)Cc2ccccc2-3)c1`, the Potency is 18.4 µM (active).

Consider `COc1ccccc1CNC(=O)c1cc(-c2cc(F)ccc2OC)n[nH]1`, for which the Potency entry was “inactive”.

On to `Cc1ccc(C(=O)N[C@H](C(=O)N2CCN(c3ncccn3)CC2)C(C)C)cc1`, for which the Potency result was “inactive”.

Regarding `Cc1cccc(-c2nnc(SC(C)C(=O)Nc3ccccc3)n2C)c1` (stereo not given), the Potency entry was “inactive”.

Take `Cc1ccc(NS(=O)(=O)c2ccc3c(c2)oc(=O)n3C)c(C)c1`: the Potency entry is “inactive”.

For `CCCCCNC(=O)c1cccnc1SCC(=O)Nc1ccccc1OC`, the Potency is 6.51 µM (active).

`O=c1c2ccccc2n(Cc2cccc(Cl)c2)c(=O)n1Cc1ccccc1`: the Potency entry was “inactive”.

In the case of `CC(=O)N1CCCc2cc(S(=O)(=O)N3CCCC(C(=O)NCc4ccc(Cl)cc4)C3)ccc21` (stereo not given), the Potency result is “inactive”.

For `COc1cccc(CNC(=O)C(NS(=O)(=O)c2ccc3nc(C)sc3c2)C(C)C)c1` (stereo not given), the Potency result was “inactive”.

As for `O=C1N(Cc2ccccc2)c2ccc(Cl)cc2C1(O)c1c[nH]c2ccccc12` (stereo not given), the Potency result was “inactive”.

As to `CCN(CC)C(=O)C1=C(C)N(Cc2ccc(F)cc2)C(=O)C(CC(=O)NCc2cccc3ccccc23)C1` (stereo not given), the Potency entry was “inactive”.

Regarding `FC(F)(F)c1cccc(NC(=S)Nc2cccc(Cl)c2)c1`, the Potency result was “inactive”.

`COc1ccc2c(CNCCc3ccccc3C)c(C(=O)O)n(Cc3ccccc3C)c2c1`: the Potency result was “inactive”.

Regarding `Nc1nc(N)c(N=O)c(N)n1`, the Potency result is “inactive”.

Take `OC(c1ccccc1)c1nc(-c2cnc3ccccc3c2)cs1` (stereo not given): the Potency was 16.4 µM (active).

Turning to `Cc1ccccc1N1CCN(CCCOc2ccc3c(C)cc(=O)oc3c2)CC1`, the Potency was 11.2 µM (active).

For the compound `Cc1ccc2nc(NC(=O)C3CCN(S(=O)(=O)c4ccc5c(c4)oc(=O)n5C)CC3)sc2c1`, the Potency result was “inactive”.

Turning to `CN(C)c1cccc(C(=O)Nc2nc3ccc(S(=O)(=O)NC(C)(C)C)cc3s2)c1`, the Potency is 20.6 µM (active).

Regarding `CS(=O)(=O)N1CCCCC1c1cc(C(=O)NCc2ccccc2)no1` (stereo not given), the Potency entry is “inactive”.

On to `COc1ccc(C(=O)ON=C2c3ccccc3-c3ccccc32)cc1OC`, for which the Potency result is “inactive”.

On to `O=C(c1cc2c(s1)CCC2)N1CCN(c2ccccc2)CC1`, for which the Potency is 20.6 µM (active).

`COc1ccc(/C=C(\NC(=O)c2ccc(OC)c(OC)c2)C(=O)NCCc2c[nH]c3ccccc23)cc1`: the Potency entry was “inactive”.

In the case of `COC(=O)c1ccc(CSc2nc3ccccc3c(=O)n2-c2cccc(OC)c2)o1`, the Potency result was “inactive”.

`O=NN(CCCl)C(=O)NCCc1cccc[n+]1[O-]`: the Potency entry is “inactive”.

For `CCOc1cccc(-c2nnc(SCC(=O)NC3CC3)n2C)c1`, the Potency result was “inactive”.

Take `O=C(CN1C(=O)NC2(CCc3ccccc32)C1=O)NC1CCCCC1` (stereo not given): the Potency entry is “inactive”.

With `Cc1[nH]n(-c2ccccc2)c(=O)c1/C=N/NC(=O)c1ccoc1C`, the Potency result is “inactive”.

On to `COc1ccc(C(=O)Nc2cccc(NC(=O)c3ccc(OC)cc3OC)n2)c(OC)c1`, for which the Potency entry was “inactive”.

Consider `COc1cc(C(O)c2nc(-c3cnn(C)c3)cs2)ccc1F` (stereo not given), for which the Potency result is “inactive”.

As for `FC(F)(F)c1cccc(N/N=C/c2ccccc2)c1`, the Potency result was “inactive”.

Take `CC(=O)Cn1cnc2c(cnn2-c2ccccc2)c1=O`: the Potency entry is “inactive”.

With `O=C(Nc1cnn(Cc2ccc(Cl)cc2)c1)C1CCCC1`, the Potency is 20.6 µM (active).

As for `CC(C)(C)c1ccc(C(=O)NCCn2c(N)c(C#N)c3nc4ccccc4nc32)cc1`, the Potency entry was “inactive”.

For `CC(=O)Nc1cccc(-c2ccnc3c2CC(C)(C(=O)NCc2ccccc2)O3)c1` (stereo not given), the Potency was 16.4 µM (active).

As for `Cc1ccc(C(=O)Nc2ncccc2C)cc1S(=O)(=O)N1CCOCC1`, the Potency entry was “inactive”.

In the case of `Cc1nn(C)c2c1c(C(F)(F)F)cc(=O)n2C(C)C(=O)NCc1ccc(Cl)cc1` (stereo not given), the Potency result is “inactive”.

With `Cc1cccc(N=C2NC(=O)/C(=C/c3cn(C)c4ccccc34)S2)c1`, the Potency was 14.6 µM (active).

For the compound `COc1ccc(CN2C(=O)C(CC(=O)NCCN3CCOCC3)CC(C(=O)N(C(C)C)C(C)C)=C2C)cc1` (stereo not given), the Potency result was “inactive”.

Consider `Cc1nc(C(F)(F)F)ccc1C(=O)N1CCC1(C)C(=O)NS(=O)(=O)c1ccccc1Cl` (stereo not given), for which the Potency result was “inactive”.

On to `Cc1ccc(C)c2[nH]c(=O)c(CN(Cc3cccnc3)C(=S)NCc3ccco3)cc12`, for which the Potency entry is “inactive”.

Consider `CC1CN(C(=O)c2cccc(NS(=O)(=O)c3ccc(Br)cc3)c2)CC(C)O1` (stereo not given), for which the Potency result is “inactive”.

As for `Cc1c(C(=O)Nc2ccccc2)sc2nc3n(c(=O)c12)CCCCC3`, the Potency result was “inactive”.

In the case of `C[C@H]1CN([C@@H](C)CO)C(=O)CCCn2nncc2CO[C@@H]1CN(C)Cc1ccc(Oc2ccccc2)cc1`, the Potency result was “inactive”.

As to `Cc1nc2sc(C)c(C)n2c(=O)c1S(=O)(=O)NCCc1ccc(Cl)cc1`, the Potency entry was “inactive”.

As to `Cc1cc(OCC(=O)Nc2nccs2)c2c(C)c(C)c(=O)oc2c1`, the Potency entry is “inactive”.

On to `CCc1nc2ccc(C(=O)N(C)Cc3ccco3)cn2c1N(C)C(=O)Cc1ccccc1`, for which the Potency entry is “inactive”.

For `Cc1ccc(S(=O)(=O)Nc2nc(C)cc(-n3nc(C)cc3C)n2)cc1`, the Potency entry was “inactive”.

For the compound `O=C(Nc1ccc(Cl)cc1)c1csc([C@@H]2O[C@H](CO)[C@H](O)[C@H](O)[C@H]2O)n1`, the Potency result was “inactive”.

Take `N=c1c2c(-c3ccccc3)c(-c3ccccc3)oc2ncn1Cc1ccco1`: the Potency was 16.4 µM (active).

Consider `CC1(C(=O)NS(=O)(=O)C2CC2)CCCN(C(=O)CSc2ccccc2)C1` (stereo not given), for which the Potency result is “inactive”.

Turning to `COc1cc2[nH]c(O)c(C=O)c2cc1OC`, the Potency entry was “inactive”.

Turning to `CN(C)c1cccc2ccccc12`, the Potency entry was “inactive”.

For `CC(Sc1oc(-c2ccco2)nc1S(=O)(=O)c1ccc(Br)cc1)c1ccccc1` (stereo not given), the Potency result was “inactive”.

In the case of `O=C(c1cc(=O)c2ccccc2o1)N1CCN(c2ccccc2)CC1`, the Potency entry was “inactive”.

Regarding `Clc1ccccc1Nc1nc(NCc2cccs2)nc2ccsc12`, the Potency result is “inactive”.

As for `Cc1cccc(C(=O)NCCc2nc3ccccc3n2Cc2ccccc2Cl)c1`, the Potency entry is “inactive”.

On to `CCCSc1nc(NCc2ccco2)c2c3c(sc2n1)COC(C)(CC)C3` (stereo not given), for which the Potency was 16.4 µM (active).

In the case of `CCOC(=O)[C@]12CCCC=C1N(Cc1ccc3c(c1)OCO3)C(=O)[C@H](CC(=O)N1CCN(C(=O)c3ccco3)CC1)C2`, the Potency result was “inactive”.

For `O=C(CNS(=O)(=O)c1cccs1)N1CCN(c2ccccc2Cl)CC1`, the Potency entry is “inactive”.

`O=c1cc(CN2CCCCCCC2)c2c(ccc3ccccc32)o1`: the Potency entry is “inactive”.

Take `CCCC(=O)Nc1ccc2oc(-c3ccc(O)c(Br)c3)nc2c1`: the Potency result is “inactive”.

For `O=C(NCc1ccco1)c1cc2sccc2n1Cc1ccc(F)cc1`, the Potency was 16.4 µM (active).

With `O=S1(=O)CC(N2CCN(Cc3ccccc3F)CC2)CN1Cc1cn(Cc2cccc(C(F)(F)F)c2)nn1` (stereo not given), the Potency result was “inactive”.
